# Values joined by “and” are separate entries in the source; they are usually repeats but may differ in a detail not shown here. Identical values can stand only once. For some of these results: Potency and affinity values are given separately. Active and inactive are the calls of the source.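 How the source made its calls, unless noted: active means dose-response curve with midpoint inside the tested range, moderate steepness, significant amplitude and little compound fluorescence or bead-attachment interference; inactive means the rest.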
# Key:
# [1] = target: Cell division control protein 42 homolog (Homo sapiens) (UniProt P60953); assay: activated mutant Cdc42 GTP-binding inhibitors, dose response, biochemical, multiplex bead flow cytometry, Bodipy-FL-GTP (AID 1333;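 active means fitted half-maximal concentration within the tested dose range, moderate curve steepness, a statistically real signal drop, and little compound fluorescence or tag-binding interference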); conditions: bead-based flow cytometry; series mostly up to 100 µM
# [2] = target: Cell division control protein 42 homolog (Homo sapiens) (UniProt P60953); assay: wildtype Cdc42 GTP-binding inhibitors, dose response, biochemical, multiplex bead flow cytometry, Bodipy-FL-GTP (AID 1334;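 active means fitted half-maximal concentration within the tested range, moderate curve steepness, significant signal drop, and little compound fluorescence or bead-linkage interference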); conditions: bead-based flow cytometry, Bodipy-FL-GTP binding to GST-Cdc42; at 100 µM (top of the series) unless noted
# [3] = target: GTPase HRas (Homo sapiens) (UniProt P01112); assay: inhibitors of GTP binding to wildtype Ras, dose response, biochemical, multiplex bead flow cytometry (AID 1335;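 active means fitted half-maximal concentration within 10 nM to 100 µM, steepness 0.5 to 2, significant signal drop, low assay interference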); conditions: bead-based flow cytometry, Bodipy-GTP binding to GST-Ras; at 100 µM (top of the series) unless noted
# [4] = system: Ras-related protein Rab-7a (dog), GTP binding; assay: Rab7 GTP binding inhibitors, potency, dose response, biochemical, wildtype, multiplex bead flow cytometry (AID 1336; call rule not given here); conditions: bead-based flow cytometry, fluorescent GTP binding to Rab7; series mostly up to 100 µM
# [5] = target: GTPase HRas (Homo sapiens) (UniProt P01112); assay: activated Ras mutant GTP binding inhibitors, dose response, biochemical, multiplex bead flow cytometry (AID 1341); conditions: bead-based flow cytometry, Bodipy-FL-GTP binding; series mostly up to 100 µM;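 further: GST-tagged constitutively activated Ras mutant immobilized on beads and multiplexed with other GTPases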
# [6] = target: Ras-related C3 botulinum toxin substrate 1 (Homo sapiens) (UniProt P63000); assay: wildtype Rac1 GTP binding inhibitors, dose response, biochemical, multiplex bead flow cytometry (AID 1340;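 active means dose curve with midpoint inside tested range, moderate steepness, plateau gap beyond fit error, low compound glow and bead-link interference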); conditions: GST-Rac1 beads, Bodipy-FL-GTP binding; at 100 µM (top of the series) unless noted
# [7] = RPL19A-GFP modulators, yeast TOR pathway, confirmation, cell-based, S. cerevisiae, flow cytometry, cherry picks, mother/daughter gates (AID 2270;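 active means GFP response below 50% of the DMSO control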); conditions: S. cerevisiae RPL19A-GFP strain, 3 h, at 10 µM, stronger effect = lower value, 100 = same GFP as DMSO wells
# [8] = LAP4-GFP expression modulators in yeast, confirmation, cell-based, cherry picks, flow cytometry, mother/daughter gates (AID 2271;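 active means GFP response above 150% of the DMSO control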;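 further: ratio of sample to DMSO plate mean so 100% equals DMSO level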); conditions: S. cerevisiae LAP4-GFP strain, 3 h, at 10 µM, stronger effect = higher value, 100 means same as DMSO control
# [9] = modulators of MEP2-GFP levels in yeast, confirmation, S. cerevisiae, flow cytometry GFP, cherry picks (AID 2272;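 active means GFP response above 150% of the DMSO control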;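 further: ratio of well signal to plate DMSO mean so 100% equals DMSO level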); conditions: S. cerevisiae MEP2-GFP strain, 3 h, at 10 µM, stronger effect = higher value
# [10] = AGP1-GFP expression modulators, hit retest, confirmation, cell-based, flow cytometry, S. cerevisiae, cherry picks (AID 2273;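 active means GFP response above 150% of the DMSO level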;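 further: median GFP channel fluorescence over the whole cell population gate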); conditions: S. cerevisiae AGP1-GFP strain, 3 h, at 10 µM
# [11] = modulators of CIT2-GFP expression in yeast, confirmation, S. cerevisiae, GFP fusion, cherry picks, mother/daughter gates (AID 2274;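 active means GFP response above 150% of the DMSO level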); conditions: S. cerevisiae CIT2-GFP strain, flow cytometry, 3 h, at 10 µM, stronger effect = higher value
# [12] = measured here: daughter cell gate
# [13] = measured here: mother cell gate
# [14] = measured here: daughter cell gate response
# [15] = measured here: mother cell gate response
# Sequence of GTPase HRas (Homo sapiens) (P01112 whole entry, looked up): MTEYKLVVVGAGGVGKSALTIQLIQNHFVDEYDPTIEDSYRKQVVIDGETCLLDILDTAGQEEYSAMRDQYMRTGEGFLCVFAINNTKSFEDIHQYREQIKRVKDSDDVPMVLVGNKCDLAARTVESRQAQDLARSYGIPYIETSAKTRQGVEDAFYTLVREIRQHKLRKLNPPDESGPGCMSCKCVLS
# Sequence of Cell division control protein 42 homolog (Homo sapiens) (P60953 whole entry, looked up): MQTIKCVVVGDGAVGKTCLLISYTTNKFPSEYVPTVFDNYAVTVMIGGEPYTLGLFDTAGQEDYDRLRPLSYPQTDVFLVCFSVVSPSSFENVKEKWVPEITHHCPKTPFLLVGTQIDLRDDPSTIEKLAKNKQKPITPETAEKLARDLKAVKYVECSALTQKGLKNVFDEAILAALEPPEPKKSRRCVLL
compound,measurement,setting,value
COc1cc(SC#N)ccc1N=Cc1c(C)[nH]n(-c2ccc(C)c(C)c2)c1=O,outcome,[1],inactive
same,"fluorescence, percent of control (lower = inhibition)",[2],44.7%
same,"GTP binding, percent of control",[3],83%
same,outcome,[4],inactive
same,outcome,[5],inactive
COc1cc(/C=N/Nc2nnc3c(n2)[nH]c2ccccc23)ccc1O,outcome,[1],inactive
same,"fluorescence, percent of control (lower = inhibition)",[2],33.9%
same,"GTP binding, percent of control",[3],79.1%
same,outcome,[4],inactive
same,outcome,[5],inactive
O=C(O)c1cc(Sc2ccc(Cl)cc2)nc2ccccc12,"fluorescence, percent of control (lower = inhibition)",[2],55.8%
same,"GTP binding, percent of control",[3],81.1%
same,outcome,[4],inactive
same,"GTP binding signal, raw median fluorescence (lower = inhibition) (MCF (arbitrary fluorescence units))",[6],29
same,outcome,[5],inactive
CCn1cc(C=C2C(=O)c3ccccc3C2=O)c2ccccc21,outcome,[1],inactive
same,"fluorescence, percent of control (lower = inhibition)",[2],40.2%
same,outcome,[4],inactive
same,"GTP binding signal, raw median fluorescence (lower = inhibition) (MCF (arbitrary fluorescence units))",[6],161
same,outcome,[5],inactive
O=C(O)c1ccccc1Oc1ccccc1,outcome,[1],inactive
same,"fluorescence, percent of control (lower = inhibition)",[2],83.7%
same,"GTP binding, percent of control",[3],100%
same,"GTP binding signal, raw median fluorescence (lower = inhibition) (MCF (arbitrary fluorescence units))",[6],65
same,outcome,[5],inactive
CCOC(=O)Cn1nnnc1C(C(C)C)N(Cc1cccs1)Cc1cc2cc(C)ccc2[nH]c1=O (configuration not stated),outcome,[1],inactive
same,"GTP binding, percent of control",[3],181%
same,outcome,[4],inactive
same,"GTP binding signal, raw median fluorescence (lower = inhibition) (MCF (arbitrary fluorescence units))",[6],181
same,outcome,[5],inactive
CCCS(=O)(=O)c1nnnn1-c1cccc(OC)c1,outcome,[1],inactive
same,"GTP binding, percent of control",[3],71.2%
same,outcome,[4],inactive
same,"GTP binding signal, raw median fluorescence (lower = inhibition) (MCF (arbitrary fluorescence units))",[6],230
same,outcome,[5],inactive
same,GFP response vs DMSO,[7],87.7% (inactive)
same,GFP response vs DMSO,[7]; [12],84.6%
same,GFP response vs DMSO,[7]; [13],83.9%
same,GFP response relative to DMSO,[8],176% (active)
same,GFP response relative to DMSO,[8]; [14],154%
same,GFP response relative to DMSO,[8]; [15],178%
same,GFP response vs DMSO,[9],119% (inactive)
same,"GFP response, % of DMSO",[10],106% (inactive)
same,"GFP response, % of DMSO",[11],74.8% (inactive)
same,"GFP response, % of DMSO",[11]; [12],74.6%
same,"GFP response, % of DMSO",[11]; [13],65.8%
NS(=O)(=O)c1ccc(N2N=C(c3ccccc3)CC2c2ccccc2)cc1 (configuration not stated),outcome,[1],inactive
same,"GTP binding, percent of control",[3],68% and 97.6%
same,outcome,[4],inactive
same,"GTP binding signal, raw median fluorescence (lower = inhibition) (MCF (arbitrary fluorescence units))",[6],223 and 99.4
same,outcome,[5],inactive
CCOC(=O)CN(C(=O)CSc1nnc2c(n1)[nH]c1ccc(OC)cc12)c1ccc(F)cc1,outcome,[1],inactive
same,"fluorescence, percent of control (lower = inhibition)",[2],47.9%
same,"GTP binding, percent of control",[3],58.9%
same,outcome,[4],inactive
same,outcome,[5],inactive
COc1cccc(NC(=O)COC(=O)/C=C/c2ccc(Cl)cc2Cl)c1,"fluorescence, percent of control (lower = inhibition)",[2],48.4%
same,"GTP binding, percent of control",[3],62%
same,outcome,[4],inactive
same,"GTP binding signal, raw median fluorescence (lower = inhibition) (MCF (arbitrary fluorescence units))",[6],180
same,outcome,[5],inactive
CCN1C(c2ccccc2)=C(c2ccccc2)S/C1=C/C=C1\SC(=S)N(C)C1=O,outcome,[1],inactive
same,"fluorescence, percent of control (lower = inhibition)",[2],41.8%
same,outcome,[4],inactive
same,"GTP binding signal, raw median fluorescence (lower = inhibition) (MCF (arbitrary fluorescence units))",[6],167
same,outcome,[5],inactive
CCC(C(=O)NC1CCCC1)N(C(=O)Cn1nnc(-c2ccc(C)o2)n1)c1cnc2ccccc2c1 (configuration not stated),outcome,[1],inactive
same,"GTP binding, percent of control",[3],60.1%
same,outcome,[4],inactive
same,"GTP binding signal, raw median fluorescence (lower = inhibition) (MCF (arbitrary fluorescence units))",[6],194
same,outcome,[5],inactive
COc1ccc(Cl)cc1NCc1sc(C(=O)O)cc1C,outcome,[1],inactive
same,"fluorescence, percent of control (lower = inhibition)",[2],62.5%
same,"GTP binding, percent of control",[3],84.3%
same,outcome,[4],inactive
same,outcome,[5],inactive
CN1C(=O)N(C)c2ccc(C=O)c3cccc1c23,outcome,[1],inactive
same,"fluorescence, percent of control (lower = inhibition)",[2],36.5%
same,"GTP binding, percent of control",[3],82.8%
same,outcome,[4],inactive
same,outcome,[5],inactive
CCn1nc(C(=O)OCC(=O)c2cc(C)n(Cc3cccs3)c2C)c2ccccc2c1=O,outcome,[1],inactive
same,"fluorescence, percent of control (lower = inhibition)",[2],46.9%
same,"GTP binding, percent of control",[3],64.2%
same,outcome,[4],inactive
same,outcome,[5],inactive
O=C(NCc1ccc2c(c1)OCO2)c1ccc(CSCc2cccc(Cl)c2)o1,"fluorescence, percent of control (lower = inhibition)",[2],31%
same,"GTP binding, percent of control",[3],76.4%
same,outcome,[4],inactive
same,"GTP binding signal, raw median fluorescence (lower = inhibition) (MCF (arbitrary fluorescence units))",[6],266
same,outcome,[5],inactive
O=C(O)CCN1C(=O)/C(=C/c2ccc(-c3nc4ccccc4s3)o2)SC1=S,outcome,[1],inactive
same,"fluorescence, percent of control (lower = inhibition)",[2],32.8%
same,"GTP binding, percent of control",[3],53.9%
same,outcome,[4],inactive
same,outcome,[5],inactive
COc1cccc(-n2nnnc2S(C)(=O)=O)c1,"fluorescence, percent of control (lower = inhibition)",[2],34%
same,"GTP binding, percent of control",[3],59.3%
same,outcome,[4],inactive
same,"GTP binding signal, raw median fluorescence (lower = inhibition) (MCF (arbitrary fluorescence units))",[6],157
same,outcome,[5],inactive
COc1ccc(C2CC(c3ccccc3)=NN2c2ccc(S(N)(=O)=O)cc2)cc1 (configuration not stated),"GTP binding, percent of control",[3],84.1%
same,outcome,[4],inactive
same,"GTP binding signal, raw median fluorescence (lower = inhibition) (MCF (arbitrary fluorescence units))",[6],260 and 239
same,outcome,[5],inactive
O=C(Nc1nnc(-c2ccc3c(c2)OCCO3)o1)c1ccc(Cc2ccccc2)cc1,"GTP binding, percent of control",[3],83.9%
same,outcome,[4],inactive
same,"GTP binding signal, raw median fluorescence (lower = inhibition) (MCF (arbitrary fluorescence units))",[6],144
same,outcome,[5],inactive
CCCc1nc2c(=O)n(C)c(=O)nc-2n(C)n1,"GTP binding, percent of control",[3],84.4%
same,outcome,[4],inactive
same,outcome,[5],inactive
O=C(O)c1ccccc1NCCc1ccc(Cl)cc1,"GTP binding, percent of control",[3],87%
same,outcome,[5],inactive
CC(=O)c1ccc(C#CC(=O)c2ccc([N+](=O)[O-])cc2)cc1,"GTP binding, percent of control",[3],204%
same,outcome,[4],inactive
same,"GTP binding signal, raw median fluorescence (lower = inhibition) (MCF (arbitrary fluorescence units))",[6],55.9
same,outcome,[5],inactive
O=S(=O)(c1cccc(-c2nnc(SCc3ccc(Cl)cc3)o2)c1)N1CCCCC1,"GTP binding signal, raw median fluorescence (lower = inhibition) (MCF (arbitrary fluorescence units))",[6],182
N#Cc1c(-c2ccccc2)nc(SCC(=O)Nc2ccccc2)[nH]c1=O,"GTP binding, percent of control",[3],47.2%
Cc1ccc(C(=O)COC(=O)c2ccc3c(c2)C(=O)N(c2cccc4ncccc24)C3=O)cc1,"GTP binding signal, raw median fluorescence (lower = inhibition) (MCF (arbitrary fluorescence units))",[6],151
CC1CCN(c2ncccc2C(=O)O)CC1,"GTP binding signal, raw median fluorescence (lower = inhibition) (MCF (arbitrary fluorescence units))",[6],407
COc1cc(OC)c(-c2c3cc(O)c(=O)cc-3oc3cc(O)c(O)cc23)cc1OC,"GTP binding signal, raw median fluorescence (lower = inhibition) (MCF (arbitrary fluorescence units))",[6],480
OC(CNCCc1ccc(Cl)cc1)COc1ccc2ccccc2c1 (configuration not stated),"fluorescence, percent of control (lower = inhibition)",[2],40.2%
same,"GTP binding, percent of control",[3],85.7%
same,outcome,[4],inactive
same,outcome,[5],inactive
Cc1ccc(SC(CC(=O)c2ccc(C(C)(C)C)cc2)C(=O)O)cc1 (configuration not stated),"fluorescence, percent of control (lower = inhibition)",[2],26.6%
same,"GTP binding, percent of control",[3],72.6%
same,outcome,[4],inactive
same,"GTP binding signal, raw median fluorescence (lower = inhibition) (MCF (arbitrary fluorescence units))",[6],240
same,outcome,[5],inactive
same,GFP response vs DMSO,[7],95.8% (inactive)
same,GFP response vs DMSO,[7]; [12],94%
same,GFP response vs DMSO,[7]; [13],97.3%
same,GFP response relative to DMSO,[8],106% (inactive)
same,GFP response relative to DMSO,[8]; [14],103%
same,GFP response relative to DMSO,[8]; [15],111%
same,GFP response vs DMSO,[9],94.4% (inactive)
same,"GFP response, % of DMSO",[10],99.3% (inactive)
same,"GFP response, % of DMSO",[11],92.2% (inactive)
same,"GFP response, % of DMSO",[11]; [12],90.5%
same,"GFP response, % of DMSO",[11]; [13],91.8%
CCn1cc(C(=O)OCC(=O)c2cc(C)n(-c3ccc(OC(F)F)cc3)c2C)c(=O)c2ccc(C)nc21,"GTP binding signal, raw median fluorescence (lower = inhibition) (MCF (arbitrary fluorescence units))",[6],148
CC(=O)Oc1ccc2c(c1)Oc1cc(OC(C)=O)ccc1C21OC(=O)c2ccccc21,"GTP binding signal, raw median fluorescence (lower = inhibition) (MCF (arbitrary fluorescence units))",[6],720
Cc1ccc(C)c(OCCn2cc(C(=O)O)c3ccccc32)c1,"fluorescence, percent of control (lower = inhibition)",[2],47.5%
same,"GTP binding, percent of control",[3],91.6%
same,outcome,[4],inactive
same,"GTP binding signal, raw median fluorescence (lower = inhibition) (MCF (arbitrary fluorescence units))",[6],304
same,outcome,[5],inactive
Cc1cc(C)c(C)c(C(=O)c2ccccc2C(=O)O)c1C,"GTP binding, percent of control",[3],122%
same,outcome,[4],inactive
same,outcome,[5],inactive
CS(=O)(=O)c1ccc(C(=O)OCC(=O)NC(=O)C2CCCCC2)cc1[N+](=O)[O-],"GTP binding, percent of control",[3],76.2%
same,outcome,[4],inactive
same,"GTP binding signal, raw median fluorescence (lower = inhibition) (MCF (arbitrary fluorescence units))",[6],200
same,outcome,[5],inactive
